# Measurements: PubChem BioAssay (NCATS)
# Where “and” joins values, the source holds several entries; their conditions need not be identical. Identical values can stand only once. Results filed as inconclusive are left out. A call without a number means that no potency is given here. Values without a mark were called inactive. Calls of active or inactive are those of the source. The call rests on the fitted dose curve; in most records, active means well fitted inhibition curve with a large enough effect; inconclusive means small, poorly fitted or top-dose-only effect; inactive means flat fitted curve, though single readings scatter.
# Experiments:
# [1] = test system: CRL-7250; test: Cytotoxic Profiling of Annotated Libraries Using Quantitative High-Throughput Screening (AID 1296008); conditions: Five cell lines viability, CellTiter-Glo ATP luminescence, 48-72 h; max response: active compounds read low; further: potency means the concentration at half of the fitted maximal effect
# In short: (§1)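 Cytotoxicity was measured as CellTiter-Glo ATP luminescence, read after 10 min at room temperature. Compound treatment of the cells lasted 48 or 72 hr at 37 degrees Celsius in a qHTS format.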
# [2] = test system: HEK293; test: as above; conditions: Five cell lines viability, CellTiter-Glo ATP luminescence, 48-72 h; max response: active compounds read low
# In short: as §1
# [3] = test system: HaCat; test: as above; conditions: Five cell lines viability, CellTiter-Glo ATP luminescence, 48-72 h; max response: active compounds read low
# In short: as §1
# [4] = test system: KB-3-1; test: as above; conditions: Five cell lines viability, CellTiter-Glo ATP luminescence, 48-72 h; max response: active compounds read low
# In short: as §1
# [5] = test system: NIH3T3; test: as above; conditions: Five cell lines viability, CellTiter-Glo ATP luminescence, 48-72 h; max response: active compounds read low
# In short: as §1
# [6] = test system: HACAT; test: qHTS assay to identify novel small-molecules to repurpose for Merkel cell carcinoma treatment (AID 1296009); conditions: MCC and control cell lines, CellTiter-Glo viability, 72 h; at 44.8 µM (top of the series) unless noted
# In short: (§2)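 After compound transfer in DMSO, plates were kept 72 hr at 37 degree celsius. Luminescent ATP signal from CellTiter-Glo served as viability measure, normalized against DMSO and no-cell controls.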
# [7] = test system: HEK293T; test: as above; conditions: MCC and control cell lines, CellTiter-Glo viability, 72 h; at 44.8 µM (top of the series)
# In short: as §2
# [8] = test system: CRL-7250; test: as above; conditions: MCC and control cell lines, CellTiter-Glo viability, 72 h; at 44.8 µM (top of the series) unless noted
# In short: as §2
# [9] = test system: N140; test: qHTS profiling for inhibitors of Plasmodium falciparum proliferation (AID 504749); conditions: P. falciparum in erythrocytes, SYBR Green DNA, 72 h; series mostly up to 28.7 µM
# In short: (§3)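 Three-day growth assay of blood-stage parasites in erythrocytes (0.3% parasitemia, 2.5% hematocrit) at 37 C, 5% CO2, quantified by SYBR Green DNA staining after overnight detergent lysis.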
# [10] = test system: P93_24; test: as above; conditions: P. falciparum in erythrocytes, SYBR Green DNA, 72 h; series mostly up to 28.7 µM
# In short: as §3
# [11] = test system: P94_40; test: as above; conditions: P. falciparum in erythrocytes, SYBR Green DNA, 72 h; series mostly up to 28.7 µM
# In short: as §3
# [12] = test system: PAD; test: as above; conditions: P. falciparum in erythrocytes, SYBR Green DNA, 72 h; series mostly up to 28.7 µM
# In short: as §3
# [13] = test system: PC15; test: as above; conditions: P. falciparum in erythrocytes, SYBR Green DNA, 72 h; series mostly up to 28.7 µM
# In short: as §3
# [14] = test system: PC26; test: as above; conditions: P. falciparum in erythrocytes, SYBR Green DNA, 72 h; series mostly up to 28.7 µM
# In short: as §3
# [15] = test system: PC49; test: as above; conditions: P. falciparum in erythrocytes, SYBR Green DNA, 72 h; series mostly up to 28.7 µM
# In short: as §3
# [16] = test system: SC27B; test: as above; conditions: P. falciparum in erythrocytes, SYBR Green DNA, 72 h; series mostly up to 28.7 µM
# In short: as §3
# [17] = test system: TAB109; test: as above; conditions: P. falciparum in erythrocytes, SYBR Green DNA, 72 h; series mostly up to 28.7 µM
# In short: as §3
# [18] = test system: TAB113; test: as above; conditions: P. falciparum in erythrocytes, SYBR Green DNA, 72 h; series mostly up to 28.7 µM
# In short: as §3
# [19] = test system: TAB165; test: as above; conditions: P. falciparum in erythrocytes, SYBR Green DNA, 72 h; series mostly up to 28.7 µM
# In short: as §3
# [20] = test system: W2; test: as above; conditions: P. falciparum in erythrocytes, SYBR Green DNA, 72 h; series mostly up to 28.7 µM
# In short: as §3
# Further: nearly all actives have a fitted effect of over 60% in size.
smiles,measurement,setting,value
O=C(O)CCCCCCNC1c2ccccc2CCc2ccccc21,max response,[1],-2%
same,max response,[2],2.21%
same,max response,[3],0.465%
same,max response,[4],7.47%
same,max response,[5],1.62%
CCOP(=S)(OCC)O/N=C(\C#N)c1ccccc1,max response,[1],-6.28%
same,outcome,[2],inactive
same,outcome,[3],inactive
same,max response,[4],-0.0569%
same,outcome,[5],inactive
same,outcome,[6],inactive
same,outcome,[7],inactive
C[C@H]1CNCCc2ccc(Cl)cc21,outcome,[1],inactive
same,outcome,[2],inactive
same,max response,[3],2.82%
same,max response,[4],-14.3%
same,outcome,[5],inactive
same,outcome,[8],inactive
same,outcome,[7],inactive
OC(O)C(Cl)(Cl)Cl,Potency,[9],inactive
same,Potency,[10],inactive
same,Potency,[11],inactive
same,Potency,[12],inactive
same,Potency,[13],inactive
same,Potency,[14],inactive
same,Potency,[15],inactive
same,Potency,[16],inactive
same,Potency,[17],inactive
same,Potency,[18],inactive
same,Potency,[19],inactive
same,max response,[1],-3.66%
same,max response,[2],-2.43%
same,outcome,[3],inactive
same,max response,[4],1.25%
same,outcome,[5],inactive
same,outcome,[6],inactive
CN(C)CCc1c[nH]c2ccccc12,max response,[1],2.04%
same,max response,[2],-13.9%
same,max response,[3],4.72%
same,max response,[4],-5.51%
same,max response,[5],2.6%
CCOC(=O)NC(O)C(Cl)(Cl)Cl (centres undefined),Potency,[9],inactive
same,Potency,[10],inactive
same,Potency,[11],inactive
same,Potency,[12],inactive
same,Potency,[13],inactive
same,Potency,[14],inactive
same,Potency,[15],inactive
same,Potency,[16],inactive
same,Potency,[17],inactive
same,Potency,[18],inactive
same,Potency,[19],inactive
same,Potency,[20],inactive
same,max response,[1],0.547%
same,max response,[2],-1.01%
same,outcome,[3],inactive
same,max response,[4],11.7%
same,max response,[5],0.136%
same,outcome,[6],inactive
CCC(OC(C)=O)C(CC(C)NC)(c1ccccc1)c1ccccc1 (centres undefined),Potency,[1],43.7 µM (active)
same,Potency,[2],31 µM (active)
same,Potency,[3],27.6 µM (active)
same,max response,[4],-22.1%
CN(C)CCc1c[nH]c2ccc(O)cc12,max response,[1],4.21%
same,max response,[2],-2.05%
same,outcome,[3],inactive
same,max response,[4],2.29%
same,outcome,[5],inactive
same,outcome,[6],inactive [at 92 µM]
NC(=O)CN1CCCC1=O,Potency,[9],inactive
same,Potency,[10],inactive
same,Potency,[11],inactive
same,Potency,[12],inactive
same,Potency,[13],inactive
same,Potency,[14],inactive
same,Potency,[15],inactive
same,Potency,[16],inactive
same,Potency,[17],inactive
same,Potency,[18],inactive
same,Potency,[19],inactive
same,Potency,[20],inactive
same,outcome,[1],inactive
same,outcome,[2],inactive
same,outcome,[3],inactive
same,max response,[4],4.93%
same,max response,[5],-0.768%
same,outcome,[8],inactive
same,outcome,[6],inactive
same,outcome,[7],inactive
CC(C)C(Br)C(=O)NC(N)=O (centres undefined),Potency,[9],inactive
same,Potency,[10],inactive
same,Potency,[11],inactive
same,Potency,[12],inactive
same,Potency,[13],inactive
same,Potency,[14],inactive
same,Potency,[15],inactive
same,Potency,[16],inactive
same,Potency,[17],inactive
same,Potency,[18],inactive
same,Potency,[19],inactive
same,Potency,[20],inactive
same,outcome,[1],inactive
same,max response,[2],2.09%
same,max response,[3],-11.8%
same,max response,[4],-15.8%
same,max response,[5],-7.2%
same,outcome,[8],inactive
CC(C)[N+](C)(CCC(C(N)=O)(c1ccccc1)c1ccccc1)C(C)C,Potency,[9],inactive
same,Potency,[10],inactive
same,Potency,[11],inactive
same,Potency,[12],inactive
same,Potency,[13],inactive
same,Potency,[14],inactive
same,Potency,[15],inactive
same,Potency,[16],inactive
same,Potency,[17],inactive
same,Potency,[18],inactive
same,Potency,[19],inactive
same,max response,[1],3.89%
same,max response,[2],-1%
same,outcome,[3],inactive
same,max response,[4],11.9%
same,outcome,[5],inactive
same,outcome,[6],inactive
CCOC(=O)c1cncn1C(C)c1ccccc1 (centres undefined),max response,[1],3.39%
same,outcome,[1],inactive
same,max response,[2],-6.12%
same,outcome,[2],inactive
same,max response,[3],-5.29%
same,outcome,[3],inactive
same,max response,[4],0.49% and 0.484%
same,max response,[5],1.83% and -0.636%
same,outcome,[8],inactive
same,outcome,[6],inactive
same,outcome,[7],inactive
COc1ccc(OC)c(CC(C)N)c1 (centres undefined),max response,[1],-3.68%
same,max response,[2],-0.178%
same,outcome,[3],inactive
same,max response,[4],-0.889%
same,max response,[5],-6.71%
same,outcome,[6],inactive [at 92 µM]
C[C@@H]1CC[C@H]2[C@@H](C)C(=O)O[C@@H]3O[C@@]4(C)CC[C@@H]1[C@]32OO4,max response,[1],-4.21%
same,Potency,[2],2.37 µM (active)
same,outcome,[3],inactive
same,max response,[4],-14.6%
same,max response,[5],-3.92%
same,outcome,[6],inactive
COC(=O)C1=CCCN(C)C1,Potency,[9],inactive
same,Potency,[10],inactive
same,Potency,[11],inactive
same,Potency,[12],inactive
same,Potency,[13],inactive
same,Potency,[14],inactive
same,Potency,[15],inactive
same,Potency,[16],inactive
same,Potency,[17],inactive
same,Potency,[18],inactive
same,Potency,[19],inactive
same,Potency,[20],inactive
same,max response,[1],-3.77%
same,outcome,[1],inactive
same,max response,[2],2.76% and 4.85%
same,max response,[3],-4.46%
same,outcome,[3],inactive
same,max response,[4],6.89% and 12.1%
same,outcome,[5],inactive
same,outcome,[8],inactive
same,outcome,[6],inactive
CC(Cc1ccc2c(c1)OCO2)NO (centres undefined),max response,[1],-0.759%
same,max response,[2],-1.22%
same,max response,[3],-1.01%
same,max response,[4],-9.46%
same,max response,[5],3.02%
C[C@@H]1CN(C2CCC(C#N)(c3ccc(F)cc3)CC2)CC[C@]1(C(=O)O)c1ccccc1 (some centres undefined),outcome,[1],inactive
same,max response,[2],-6.67%
same,max response,[3],3.21%
same,max response,[4],-4.01%
same,outcome,[5],inactive
same,outcome,[8],inactive
